# About 83,000 compounds went through this panel and 20% of them were active in at least one assay; those are over-represented in the sample as a whole.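 Single-concentration screen, 48 h exposure, 96-well plates. Endpoint: percent growth. Below 10 = active.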 Unmarked numbers belong to inactive results. The source made the active and inactive calls.
# Tests used:
# Test in all cases: NCI-60 one-dose screen, 48 h (100 = growth as untreated, 0 = no growth, -100 = all killed)
# Details in all cases: 10 µM unless noted
# [1] = tested on: NCI-H23 lung
# [2] = tested on: NCI-H226 lung
# [3] = tested on: NCI-H322M lung
# [4] = tested on: HOP-62 NSCLC
# [5] = tested on: NCI-H460 lung
# [6] = tested on: HOP-92 NSCLC
# [7] = tested on: NCI-H522 lung
# [8] = tested on: A549/ATCC NSCLC
# [9] = tested on: 786-0 renal
# [10] = tested on: COLO 205 colon
# [11] = tested on: DU-145 prostate
# [12] = tested on: K-562 leukemia
# [13] = tested on: MALME-3M melanoma
# [14] = tested on: MDA-MB-231 breast
# [15] = tested on: RXF 393 renal
# [16] = tested on: SF-268 CNS
# [17] = tested on: SF-295 CNS
# [18] = tested on: SF-539 CNS
# [19] = tested on: UACC-257 melanoma
# [20] = tested on: M14 melanoma
SMILES,growth [1],growth [2] [%],growth [3] [%],growth [4] [%],growth [5],growth [6],growth [7],growth [8],growth [9],growth [10],growth [11] [%],growth [12],growth [13],growth [14],growth [15],growth [16],growth [17],growth [18],growth [19],growth [20]
COc1ccc2nc(-c3ccc(Cl)cc3)cc(-c3nnc(SCC(=O)Nc4ccc(/C(C)=N\O)cc4)o3)c2c1,2.74% (active),22.8,57.4,60,-31.2% (active),19.1%,9.31% (active),-9.66% (active),25.9%,56.1%,25.9,15.9%,15.1%,39.7%,39.7%,33.1%,43%,68.4%,44.4%,30.3%
FC(F)(F)c1ccc2c(Nc3cccc(C4CC(c5ccccc5)=NN4c4ccc(Cl)cc4)c3)ccnc2c1 (configuration not stated),61%,68.1,68.7,60.2,59.1%,47.5%,50.2%,72.4%,77.1%,58.1%,47.7,6.6% (active),83%,68%,74.2%,50.8%,57.8%,86.9%,73.8%,41.2%
Cc1nccc2c3ccc(OCc4cn(-c5ccc(Cl)cc5)nn4)cc3n(CC(C)C)c12,14.1%,42,66.1,35.6,17%,8.37% (active),1.04% (active),30.7%,2.68% (active),-22.6% (active),54.1,8.22% (active),0.392% (active),27.8%,0.754% (active),57.3%,15.4%,22.2%,4.16% (active),23.2%
COC(=O)/C=C/c1cc(OC)c2c(c1)[C@@H](C(=O)OC)[C@H](c1ccc(OC)c(OC)c1)O2,38.9%,79.4,98.3,24.9,59.7%,66.8%,22.1%,67.2%,37.9%,23.9%,14,10.8%,44.3%,53.4%,-12.2% (active),59.6%,18.4%,-7.1% (active),44.7%,2.02% (active)
COc1cc(C(=O)Nc2cc(OC)c3ccn(C)c3c2)cc2c1C[C@]1(C)CC[C@@H](O)C(C)(C)[C@H]1O2,30.3%,76.7,57.3,11.7,14%,8.71% (active),-3.97% (active),24.1%,0.587% (active),3.69% (active),32.1,9.98% (active),31%,30.6%,-32.8% (active),27.3%,-44.2% (active),-26.1% (active),32.5%,-32.7% (active)
COc1ccc(-n2cc(-c3ccc(Cl)c(Cl)c3)[nH]c2=O)cc1OC,94.8%,97.5,75.9,97.3,107%,75%,85.2%,89.6%,59.5%,109%,98.3,80.2%,80.1%,85.1%,108%,109%,101%,102%,85.7%,104%
CCCn1c2cc(OCc3cn(-c4ccc(Br)cc4)nn3)ccc2c2ccnc(C)c21,81.7%,25.6,71.5,63.9,36.2%,60%,76.1%,53.7%,36.7%,42%,90.2,35.4%,87.1%,50.5%,51%,88%,65.6%,36.4%,53.3%,67.5%
N#CC1C(c2ccc(Cl)cc2)=Nc2c(c(-c3ccccc3)nn2-c2ccccc2)C12C(=O)Nc1ccc(Cl)cc12 (configuration not stated),50.7%,61.5,79.2,57.9,22.3%,-8.89% (active),55.9%,27.2%,42.9%,51%,74,19.1%,70.3%,41.2%,28.3%,39.1%,28.1%,43.8%,53.6%,34.6%
O=C(/C(=C/c1ccc([N+](=O)[O-])cc1)SCc1ccc(Cl)cc1)c1ccc(F)cc1,57%,66.7,100,68.7,83.1%,80.3%,-1.33% (active),80.5%,76.9%,48.3%,86.3,1.3% (active),85.7%,56.3%,92%,76.1%,84.9%,88.6%,92.5%,47.3%
COc1ccc(/C(=N\O)c2cc(C)c(OC)c(C)c2)cc1O,45.9%,60.6,48.3,39.8,9.22% (active),54.1%,-11.4% (active),22.2%,35.3%,-38% (active),29.4,12%,67%,24.8%,62.9%,30.4%,29.7%,2.65% (active),70%,13.6%
O=C(/C(=C/c1ccc([N+](=O)[O-])cc1)SCc1ccc(F)cc1)c1ccc(Cl)cc1,58.9%,64.6,98.1,76.8,82.4%,69.6%,-41.4% (active),86.8%,82.5%,64%,87.5,0.694% (active),91.9%,58.7%,93.4%,75.6%,81.6%,94.6%,87.4%,44.7%
CCC1=C[C@H]2CN(CCc3c([nH]c4ccccc34)[C@@](C(=O)OC)(c3cc4c(cc3OC)N(C)[C@H]3[C@@](O)(C(=O)OC)[C@H](OC(C)=O)[C@]5(CC)[C@@H]6C[C@@H]6CN6CC[C@]43[C@@H]65)C2)C1,44%,47.9,66.1,10.7,5.3% (active),-7.42% (active),-29% (active),17.7%,12.6%,-43.5% (active),18.3,2.96% (active),37.3%,-21.9% (active),47.6%,7.66% (active),11.1%,-13.3% (active),55.1%,-32% (active)
Cc1nc2sc(C(=O)Nc3cccc4ccccc34)c(N)c2cc1C(C)O (configuration not stated),26.2%,70.7,44.8,39.8,9.5% (active),83.7%,-15.9% (active),22.7%,34.1%,-5.28% (active),13.6,8.19% (active),85.1%,33.1%,21.7%,51.4%,10.8%,0.0649% (active),64%,15.4%
CNC(=O)c1cc(Oc2ccc3c(c2)sc2nc(-c4ccc(NC(C)=O)cc4)cn23)ccn1,60.1%,72.3,69.6,41.5,49.8%,35.3%,28.4%,59.6%,33.8%,47%,23.1,50.5%,71.8%,59.5%,8.2% (active),64%,26.2%,62.8%,70.9%,46.5%
NCCCn1c2c(c3cc(-c4ccn[nH]4)ccc3c1=O)C(=O)c1ccccc1-2,57.6%,56.9,67.8,42.4,11.8%,79.2%,30.6%,28.4%,41%,43.8%,33.8,6.99% (active),75.2%,68.1%,79.5%,52.8%,61.7%,75.2%,102%,74.8%
O=CN1N=C(c2ccc(Cl)cc2)CC1c1cccc(Nc2ccnc3cc(C(F)(F)F)ccc23)c1 (configuration not stated),–,–,–,–,–,–,57%,–,–,–,–,–,–,–,–,–,–,–,–,–
Nc1ccccc1NS(=O)(=O)c1ccc(Cl)cc1,–,–,–,–,–,–,85.2%,–,–,–,–,–,–,–,–,–,–,–,–,–
